HT1080NT lethal: kills 2HG-producing HT-1080-NT fibrosarcoma cells; HT-1080-NT fibrosarcoma viability, CellTiter-Glo ATP luminescence, 48 h; Potency, µM (doses to about 46.1 µM), hits mostly cytotoxic; hit rate 1.6% among 360,000; AID 686970;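 also: NT is the 2HG producing partner of a matched IDH1 knockdown line; nearly all actives have a fitted effect of over 55% in size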
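HT-1080-NT fibrosarcoma cells (2HG-overproducing), 750 cells/well in RPMI with 5% FBS, dosed after 2 h and incubated 48 h at 37C. CellTiter-Glo luminescence normalized to DMSO and no-cell wells; concentration-response curves fitted and classed.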
IL-1B inflam inh: inhibitors of inflammasome signaling (IL-1 beta secretion). THP-1 LPS/ATP IL-1B secretion, AlphaLISA, 16 h; stronger effect = lower value. activity change, % at 57.5 µM. hit rate 4.7% among 360,000; in the data active = activity change below about -50%; inconclusive = mostly about -30% to -49%
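Secreted IL-1B measured by AlphaLISA bead assay after 16 h compound exposure of THP-1 cells; compounds (final up to 57.5 uM) added 1 h before LPS (250 ng/mL) and ATP (1.25 mM) stimulation; lower signal means less secretion.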
HT1080 IDH1KD tx: kills HT-1080 cells with IDH1 knockdown; Potency, µM (top dose mostly 46.1 µM), actives largely listed as cytotoxic; hit rate 2% among 360,000; HT-1080 IDH1 knockdown viability, ATP luminescence, 48 h; AID 686971
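% activity derives from luminescence (CellTiter-Glo), normalised to DMSO and no-cell wells. HT-1080-IDH1KD cells, 750/well, had 48 h compound exposure at 37 °C.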
DT40 TDP1 CPT: DT40-hTDP1 cell growth loss with CPT | chicken DT40 Tdp1-/-;hTDP1 cells + 20 nM CPT, ATP luminescence, 48 h | Potency, µM (doses to about 46.2 µM), actives largely listed as inhibitors | hit rate 12% among 420,000; also: nearly all actives have a fitted effect of over 55% in size
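Cell growth measured by CellTiter-Glo luminescence after a minimum 48 h, 37 C compound exposure with 20 nM CPT in Tdp1-knockout DT40 cells stably expressing hTDP1, seeded 400/well; qHTS titration format.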
DT40 TDP1 no CPT: qHTS for Inhibitors of human tyrosyl-DNA phosphodiesterase 1 (TDP1): qHTS in cells in absence of CPT. DT40 Tdp1-/- hTDP1 cells, no CPT, ATP luminescence, 48 h. Potency, µM (series often up to 46.2 µM), actives largely listed as inhibitors. hit rate 15% among 420,000. AID 686978, 2013; also: nearly all actives have a fitted effect of over 55% in size
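DT40 Tdp1-/-;hTDP1 cells, no CPT (DMSO vehicle only), 400 cells/well; compounds pin-transferred; ≥48 hr, 37 °C; CellTiter-Glo 30 min RT dark, luminescence read.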
ALOX12 inh: blocks human arachidonate 12S-lipoxygenase; purified 12hLO, xylenol orange hydroperoxide absorbance; Potency, µM (titrated, usually from 108 µM), actives largely listed as inhibitors; hit rate 1.1% among 580,000; AID 1671190
Target sequence (P18054 whole entry, looked up): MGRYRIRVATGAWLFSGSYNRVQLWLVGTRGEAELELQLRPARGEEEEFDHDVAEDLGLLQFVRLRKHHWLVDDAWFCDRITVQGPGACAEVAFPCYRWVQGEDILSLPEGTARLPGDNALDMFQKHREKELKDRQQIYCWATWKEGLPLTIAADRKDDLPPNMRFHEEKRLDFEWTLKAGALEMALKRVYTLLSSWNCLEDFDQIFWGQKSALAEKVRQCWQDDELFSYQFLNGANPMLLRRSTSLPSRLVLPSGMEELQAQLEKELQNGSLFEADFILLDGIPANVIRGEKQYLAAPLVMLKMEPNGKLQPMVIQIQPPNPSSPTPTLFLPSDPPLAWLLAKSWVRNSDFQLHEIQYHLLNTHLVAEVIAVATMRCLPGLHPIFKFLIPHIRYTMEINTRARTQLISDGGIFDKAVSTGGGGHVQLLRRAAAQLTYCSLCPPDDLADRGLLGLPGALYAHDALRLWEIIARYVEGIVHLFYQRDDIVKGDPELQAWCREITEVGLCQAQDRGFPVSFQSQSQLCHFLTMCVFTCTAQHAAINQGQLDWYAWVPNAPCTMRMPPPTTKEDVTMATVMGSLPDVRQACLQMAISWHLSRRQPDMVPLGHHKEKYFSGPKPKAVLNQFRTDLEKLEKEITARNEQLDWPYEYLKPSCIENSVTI
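Purified human 12hLO (150 nM final) in 25 mM Hepes, 0.01% Triton X-100, pH 7.0 was preincubated 15 min at room temperature with compound. Then 40 uM arachidonic acid was added, 30 min. Hydroperoxide was read by Fe-XO absorbance ratio 573/405 nm.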
Numbers stand for hits; n = inactive; u = inconclusive; x = no result shown; [ ] = another dose, or the depositor's remark. This excerpt belongs to a sample that is enriched for hits. Unless noted, calls follow the shape of the dose curve; as a rule, active = well fitted curve in the direction sought with a large enough effect; inconclusive = small, poorly fitted or top-dose-only effect, or another doubt; inactive = no such curve, though single readings can be large; an effect the other way counts as inactive or inconclusive.

SMILES	HT1080NT lethal	IL-1B inflam inh	HT1080 IDH1KD tx	DT40 TDP1 CPT	DT40 TDP1 no CPT	ALOX12 inh
COc1cc(OC)c(NC(=O)CCc2nc(-c3ccc(C)cc3)no2)cc1Cl	n	n	n[9.24 µM]	18.4µM	23.1µM	n
CC1=C(C(=O)N(C)C)CC(CC(=O)NC2CC2)C(=O)N1CCC1=CCCCC1 (stereo unspecified)	n	n	n	n	n	u
CCc1ccccc1OCC(=O)Nc1nc(-c2cccnc2)cs1	n	n	u	3.26µM	3.26µM	n
CCOCc1c(C(=O)NC2=Nc3ccccc3NC(CC)=C2C(=O)OCC)oc2ccccc12	u	n	u	23.1µM	16.4µM	n
CC(C)(C)n1cnc2cc(NCc3cccs3)ccc21	n	-59	n	u	n	n
Cn1nc(-c2ccccc2)c(/C=N/O)c1Cl	n	n	n	n	n	n
COc1ccc(CC(=O)Nc2cccc(-c3ccc4nncn4n3)c2)cc1OC	n	n	u	u	15µM	n
CC(C)(C)c1nc2ccc(Cl)cn2c1CC1CCCCC1	n	n	n	u	u	n
Nc1nc2cc(S(=O)(=O)NC3=NCCCCC3)ccc2s1	n	u	n	15µM	13µM	n
N#C/C(=C\c1ccc(-c2ccc(F)cc2F)o1)c1nc2ccccc2[nH]1	x	x	x	23.1µM	13µM	n
COc1ccc(CN2CCc3nc(N4CCOCC4)[nH]c(=O)c3CC2)cc1Br	x	x	x	x	x	n
CCc1cccc(C)c1Nc1c(-c2cccs2)nc2nc(C)cc(C)n12	x	x	x	u	u	n
O=C1NC(=NC2CCCC2)C2(CCN([S+](=O)([O-])c3cccc(C(F)(F)F)c3)CC2)N1c1cccnc1	x	x	x	x	x	n[6.33 µM]
CC1(Cc2ccccc2Cl)C(=O)Nc2ccc(OC(F)(F)F)cc21 (stereo unspecified)	u	n	29µM	23µM	u	u
CC(C)C(C)NC(=O)COc1ccc([N+](=O)[O-])cc1Cl (stereo unspecified)	n	n	n	8.2µM	u	n
O=C1CCCN1CCCN1C(=O)[C@H]2CN(Cc3cccc(OC(F)(F)F)c3)C[C@H]2C1=O	x	x	x	x	x	n
Cc1[nH]c2ccccc2c1C(=O)CN1CCCCC1CCO (stereo unspecified)	n	n	n	u	16.4µM	n
CC(C)C(c1nnnn1CCc1ccccc1)N1CCOCC1 (stereo unspecified)	n	n	n	n	n	u
C[C@]12C[C@H](O)CC(CO)(CO)C1[C@H](O)C[C@@]13CC4[C@@H](CC12)[C@@]4(C)C3 (stereo partly specified)	x	x	x	n[9.04 µM]	n[9.04 µM]	n
CCC(c1cccs1)N1C(=O)[C@H]2CN(S(=O)(=O)c3ccccc3Cl)C[C@H]2C1=O (stereo partly specified)	x	x	x	x	x	n
C/C(=N\NC(=O)c1nn(C)c(C)c1Br)c1cccc(NC(=O)c2ccc(F)cc2)c1	n	n	n	u	16µM	n
COc1ccc(N2CC(O)(c3ccc(C)cc3)[N+]3=C2CCCC3)cc1 (stereo unspecified)	n	n	n	n	n	n
Clc1cc(Br)ccc1OCCn1ccnc1	n	n	n	n	n	0.71µM
Cc1cc(C)nc(NC(=O)CSc2nccc(C)n2)n1	n	n	n	n	n	n
CC(=O)CCc1ccc(OCC(O)CNC2CCCc3ccccc32)cc1 (stereo unspecified)	n	n	n	u	u	n
SMILES	HT1080NT lethal	IL-1B inflam inh	HT1080 IDH1KD tx	DT40 TDP1 CPT	DT40 TDP1 no CPT	ALOX12 inh
CCC1C(=O)n2nc(-c3ccccc3)cc2N=C1C (stereo unspecified)	n	n	n	8.2µM	10µM	n
O=C(Nc1ccccc1Cl)C1CCN(Cc2cnn(-c3ccccc3)c2-n2cccc2)CC1	n	n	u	16.4µM	23.1µM	n
Cc1ccc2nc(-c3c[nH]c4ccccc34)c(Nc3ccc(F)cc3)n2c1	x	x	x	15µM	18µM	u
Cc1ccc2c(c1)N(Cc1ccccc1)C(=O)C(C)S2 (stereo unspecified)	n	n	u	n	n	n
CCN(CC)C(=O)Oc1ccc(Br)c2ccccc12	n	n	n	u	u	n
CCOC(=O)c1oc2ccc(S(=O)(=O)NCC3Cn4cccc4C(=O)N3C)cc2c1C (stereo unspecified)	x	x	x	x	x	35.5µM
CO[C@H]1[C@H](NC(=O)c2cn3ccsc3n2)c2ccccc2C12CCNCC2	x	x	x	x	x	n
CC1(C(=O)OCC(=O)NCCNC(=O)COC(=O)C2(C)CC2(Cl)Cl)CC1(Cl)Cl (stereo unspecified)	n	n	n	u	16µM	n
Fc1ccc(C(c2nnnn2Cc2cccs2)N2CCN(C3CCCCC3)CC2)cc1 (stereo unspecified)	n	u	n	u	21µM	n
CS(=O)(=O)N1CCc2cc(C(=O)N3CCN(c4ccccc4F)CC3)ccc21	n	n	n	u	u	u
COc1ccc(S(=O)(=O)NCCS(=O)(=O)N2CCN(c3ccccc3)CC2)cc1	n	n	n	u	u	n
CCCc1c(C(=O)N2CCN(c3ccccc3OC)CC2)cnn1-c1ccccc1	n	n	n	u	18µM	u
FC(F)OC(Cl)C(F)(F)F (stereo unspecified)	x	x	x	n	n	x
CCS(=O)(=O)c1cc([N+](=O)[O-])c(Sc2ccccc2NC(C)=O)s1	n	n	n	3.26µM	5.17µM	14.1µM
Cn1c(SCC(=O)N/N=C/C=C/c2ccco2)nc2ccccc21	n	n	n	18µM	18µM	n
Cn1c(=O)c2cc(NC(=O)NCCc3ccccc3)ccc2n1Cc1cccc(C(F)(F)F)c1	u	n	u	u	23µM	n
COc1ccc(NC(=O)C(=O)c2c(C)[nH]c3ccccc23)cc1OC	x	x	x	x	x	n
Cc1oc(-c2nc(C#N)c(NCC3CCCO3)o2)cc1S(=O)(=O)N1CCCC1 (stereo unspecified)	x	x	x	x	x	n
COc1ccccc1NC(=O)Nc1nc(C(C)(C)C)cs1	u	-83.1	n	16.4µM	n	n
Cc1cccc(NC(=S)Nc2cccc(C)n2)n1	n	n	n	u	5.2µM	n
CCc1nc(N2CCN(Cc3ccc4c(c3)OCO4)CC2)c2oc3ccccc3c2n1	u	n	u	26µM	26µM	n
COc1ccc(-n2c(C)c([N+](=O)[O-])c3ccc(O)c(CN(C)C)c32)cc1	n	-59	n	u	2.6µM	n
FC(F)C(F)(F)Oc1cccc(Nc2nccn3c(-c4cccc5cccnc45)cnc23)c1	n	n	u	25.9µM	23.1µM	u

Screening data as filed in PubChem.
